DT40 TDP1 CPT: DT40-hTDP1 cell growth loss with CPT. Potency, µM (doses to about 46.2 µM), for the others: top-dose activity change, negative = growth inhibition, most hits filed as inhibitors. chicken DT40 Tdp1-/-;hTDP1 cells + 20 nM CPT, ATP luminescence, 48 h. hit rate 12% among 420,000. AID 686979; note: nearly all actives have a fitted effect of over 55% in size
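Chicken DT40 Tdp1-/- cells stably complemented with human TDP1 were seeded at 400 cells/well in medium containing 20 nM camptothecin, exposed to pin-transferred compounds, and grown at 37 °C for at least 48 hr. Viability was read as ATP luminescence.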
TDP1 cell noCPT: qHTS for Inhibitors of human tyrosyl-DNA phosphodiesterase 1 (TDP1): qHTS in cells in absence of CPT. DT40 Tdp1-/- hTDP1 cells, no CPT, ATP luminescence, 48 h. Potency, µM (top dose mostly 46.2 µM), inactives show at the highest dose activity change, negative = growth inhibition, usual class: inhibitors. hit rate 15% among 420,000; note: nearly all actives have a fitted effect of over 55% in size
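Growth kinetics read by CellTiter-Glo luminescence after ≥48 hr at 37 °C. Cells: DT40 Tdp1-/- stably carrying human TDP1, 400 per well, compound exposure in the absence of CPT (DMSO vehicle).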
Gal4-VP16 FLuc: counter-screen for ROR gamma inhibitors: Gal4-VP16 reporter; hit rate 3.5% among 310,000; AID 2546; Drosophila S2 Gal4-VP16 UAS-luciferase, luminescence, 20 h; Potency, µM (highest dose often 53.6 µM), without a hit: top-dose activity, negative = inhibition, hits mostly inhibitors;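 note: Gal4-VP16 expression switched on by copper sulfate through the metallothionein promoter; nearly all actives have a fitted effect of over 50% in size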
RORgamma inh: inhibitors of mouse ROR gamma transcriptional activity. Drosophila S2 Gal4-RORgamma UAS-luciferase reporter, 20 h. Potency, µM (top dose mostly 53.6 µM), without a hit: at the highest dose activity change, negative = inhibition, usual class: inhibitors. hit rate 5.4% among 310,000; note: nearly all actives have a fitted effect of over 60% in size
Target sequence (P51450 whole entry, looked up, the tested form may be a part): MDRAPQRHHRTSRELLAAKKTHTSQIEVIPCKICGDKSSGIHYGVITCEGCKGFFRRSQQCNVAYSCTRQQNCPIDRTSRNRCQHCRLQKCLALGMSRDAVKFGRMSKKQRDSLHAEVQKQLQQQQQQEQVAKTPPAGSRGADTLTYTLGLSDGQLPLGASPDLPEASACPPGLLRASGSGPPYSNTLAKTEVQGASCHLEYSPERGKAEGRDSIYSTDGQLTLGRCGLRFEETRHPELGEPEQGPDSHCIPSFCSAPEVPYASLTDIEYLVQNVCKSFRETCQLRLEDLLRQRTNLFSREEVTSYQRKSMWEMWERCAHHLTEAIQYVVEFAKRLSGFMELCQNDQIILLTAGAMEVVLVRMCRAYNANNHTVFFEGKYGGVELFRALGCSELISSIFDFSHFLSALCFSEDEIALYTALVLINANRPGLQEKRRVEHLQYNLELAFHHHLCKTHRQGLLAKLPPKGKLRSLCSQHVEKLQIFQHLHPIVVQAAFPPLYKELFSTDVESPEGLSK
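Schneider cells (Drosophila), stable Gal4 DBD–ROR gamma + UAS-luc; 1 hr cmpd preincubation; Cu2+ induction 700 uM final; 20 hr ambient; luminescence.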
TDP1 inh: inhibitors of human tyrosyl-DNA phosphodiesterase TDP1. Q9NUW8. recombinant TDP1, AlphaScreen DNA substrate cleavage. Potency, µM (series often up to 130 µM), for inactives: at the top dose activity change, negative = inhibition, usual class: inhibitors. hit rate 0.28% among 350,000. AID 485290; note: nearly all actives have a fitted effect of over 40% in size
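Here, a 5' biotin and 3' phosphotyrosine-FITC DNA oligonucleotide reports Tdp1 activity: intact substrate bridges AlphaScreen beads, while cleavage leaves a 3' phosphate and drops signal. All incubations at room temperature.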
* = called active by the depositor; ? = inconclusive; · = not tested or not shown; [ ] = another dose, or the depositor's remark. The list is not random: actives were taken first. Their share in the collection is about 19%. Calls come from the whole dose curve; as a rule, active = well fitted curve in the direction sought with a large enough effect; inconclusive = small, poorly fitted or top-dose-only effect, or another doubt; inactive = no such curve, though single readings can be large; an effect the other way counts as inactive or inconclusive. % is set by controls: 0 for no effect and ±100 for the full control effect; potency is the fitted concentration of half-maximal effect.

SMILES	DT40 TDP1 CPT	TDP1 cell noCPT	Gal4-VP16 FLuc	RORgamma inh	TDP1 inh
O=C(NCC1CCCN1S(=O)(=O)c1cccs1)c1cccc(F)c1 (stereo not given)	16µM*	18µM*	·	·	0%
CCc1ccc(-n2c(Cn3nc(C(F)(F)F)cc3C)n[nH]c2=S)cc1	-6%	-3%	?	4µM*	7%
Cc1ccc(C(=O)N2CCN(c3ccc(C(F)(F)F)cn3)CC2)cc1	-28%	?	-8%	?	-2%
COc1ccc(CC(=O)NCc2n[nH]c(=S)n2C)cc1	9%	9%	11%	-2%	-6%
COc1cc(NC(=O)CSc2nc3nc(C)c(Cc4ccccc4Cl)c(C)n3n2)cc(OC)c1	?	?	·	·	0%
CC1=C(C(=O)Nc2ccccc2C)C(c2cccs2)n2nc(SCc3cc(C)ccc3C)nc2N1 (stereo not given)	?	5.8µM*	·	·	0%
Cc1cccc(C)c1OCC(O)CNS(=O)(=O)c1ccccc1C(=O)N1CCCCC1 (stereo not given)	18µM*	21µM*	-4%	-3%	0%
O=C1COc2ccc(C(=O)CSc3nnc(Cc4ccccc4)o3)cc2N1	-5%	4%	·	·	·
CC(=O)Nc1ccc(-c2csc(NC(=O)Cc3cccc(F)c3)n2)cc1	?	23µM*	3%	32%	14%
COCc1nnc(NC(=O)c2ccc(S(=O)(=O)N3CCCC3)cc2)o1	-6%	-11%	11µM*	4.5µM*	3%
Nc1[nH]c(C(=O)c2ccccc2)c(-c2ccc(Br)cc2)c1C(=O)c1cccs1	-24%	?	·	·	·
CC(C)(C)OC(=O)N1CCN(c2ccc(NC(=O)Cn3nnc(-c4ccccc4)n3)cc2)CC1	?	23µM*	4%	?	7%
CC(=O)Nc1ccc(NC(=O)c2ccc(COc3ccccc3Br)o2)cc1	-23%	4%	-1%	-1%	·
CCN(Cc1nc2ccccc2c(=O)[nH]1)C(=O)COc1ccccc1Cc1ccccc1	4.6µM*	4.1µM*	·	·	0%
Nc1ccc2c(c1)CC(=O)c1ccccc1S2	-28%	-9%	-6%	-13%	3%
NS(=O)(=O)c1ccc(N=Nc2ccc(=O)[nH]c2O)cc1	29%	-3%	-7%	-36%	45µM*
CCOc1cc(-c2nc3ccccn3c2NCC2CCCO2)ccc1O (stereo not given)	-35%	-17%	?	13%	-6%
COc1cccc(/C=C/C(=O)OCC(=O)NCCC2=CCCCC2)c1	?	23µM*	6%	-2%	-3%
CC(=O)Nc1ccc(-c2ccnc3c2CC(C(=O)Nc2ccc4c(c2)OCO4)O3)cc1 (stereo not given)	6.5µM*	8.2µM*	·	·	·
CCc1cc(C(=O)N2CCN(c3ccccc3OC)CC2)sc1C	?	16µM*	-3%	3%	2%
Cc1oc2c(C)c3oc(=O)c(CCC(=O)NCCCn4ccnc4)c(C)c3cc2c1C	?	?	-6%	-35%	·
Nc1nc(SCC(=O)Nc2ccc(OCc3ccccc3)cc2)n[nH]1	-24%	?	-3%	?	71µM*
Cc1ccc(C(=O)/C=C/NNC(=O)c2ccccc2O)cc1	16µM*	?	?	?	·
Cc1ccc(S(=O)(=O)N(C)C)cc1NC(=S)NNC(=O)C(N)=O	15%	8%	2%	-20%	8%
CCc1nc2c(OCCC3CCCCC3)cccn2c1N(C)C(=O)C1CC1	18µM*	13µM*	·	·	·
SMILES	DT40 TDP1 CPT	TDP1 cell noCPT	Gal4-VP16 FLuc	RORgamma inh	TDP1 inh
COc1ccc(C(CNC(=O)c2ccc(Cl)s2)N2CCOCC2)cc1 (stereo not given)	-2%	-24%	·	·	1%
Nc1ccc(C(=O)NCC2(c3ccccc3)CCCC2)cc1	-23%	?	8%	34%	1%
N#CCSc1nc2sc3c(c2c(=O)n1C1CCCCC1)CCCC3	?	23µM*	-8%	?	1%
CCOc1ccccc1CN1[C@@H](c2ccc(OC)cc2)CC(C(=O)OC)(C(=O)OC)[C@H]1c1ccccc1	?	15µM*	·	·	·
Cc1ccc(Cn2c(CN3CCC(C(=O)NCC(C)c4ccccc4)CC3)cc3ccccc32)cc1 (stereo not given)	?	26µM*	·	·	-1%
O=c1[nH]c2ccc(S(=O)(=O)Nc3ccc(Cl)cc3)cc2[nH]1	-13%	?	-14%	?	·
Cc1ccc(S(=O)(=O)NC(=O)C2(C)CCN2C(=O)c2cccc(F)c2)cc1 (stereo not given)	1%	4%	·	·	·
CCOc1cc(/C=N/n2cnnc2)ccc1OCC(=O)Nc1ccccc1OC	-8%	8.2µM*	-2%	-2%	7%
CNC(=O)c1[nH]cnc1C(=O)N[C@@H](Cc1ccccc1)C(=O)OC(C)(C)C	?	-26%	?	7.9µM*	8%
Cc1ccc2oc(-c3cc(NC(=O)c4cccs4)cc(C)c3O)nc2c1	·	·	·	·	2%
COc1cc(CNCCN2CCOCC2)ccc1OCc1ccc(Cl)cc1	18µM*	?	-4%	-13%	6%
C=CCn1c(SCC(=O)NCCOC)nnc1-c1cc2c(s1)CCC(CC)C2 (stereo not given)	?	18µM*	-6%	24%	0%
COc1cc2c(cc1OC)C[N+](C)(C)CC2	-2%	-5%	-5%	-1%	1%
CC(C)(C)OC(=O)NCc1ccc(NC(=O)c2nc[nH]c2C(=O)N[C@@H](Cc2ccccc2)C(=O)OCc2ccccc2)cc1	?	?	?	7.1µM*	11%
CC(Oc1cccc(Cl)c1)C(=O)Nc1ccc(N2CCOCC2)cc1N1CCOCC1 (stereo not given)	?	13µM*	·	·	·
CCN1CCN(C(CNS(=O)(=O)c2ccc(Br)cc2)c2cccnc2)CC1 (stereo not given)	-5%	-4%	18%	-7%	0%
O=C1COc2ccc(-c3cc(-c4ccccc4)c4c(n3)-c3cc(Cl)ccc3OC4)cc2N1	3.3µM*	1.2µM*	·	·	6%
COc1ccc(C2NS(=O)(=O)N=C2N)cc1 (stereo not given)	?	23µM*	11%	-8%	1%
CCOC(=O)CCSc1nc(C)c2cc(C)ccc2n1	-16%	-25%	16%	15%	1%
CCN1CCN(c2ccc(Cl)cc2NC(=O)c2ccco2)CC1	?	?	·	·	-2%[56.1 µM]
NS(=O)(=O)c1ccc(CNC(=O)/C=C/c2ccccc2)cc1	11%	-5%	-5%	4%	0%
CN(C)c1ccc(CN2CCC(C(N)=O)CC2)cc1	-8%	-13%	2%	5%	-6%
CS(=O)(=O)c1ccc(CNC(=O)C2(C(F)(F)F)C/C(=C/CCO)CCCO2)cc1 (stereo not given)	-2%	21%	3%	8%	5%
COc1ccc(-n2c(=O)c3c(C)c(C)sc3n(CC(=O)NCc3ccc(C)cc3)c2=O)c(OC)c1	-5%	-14%	·	·	3%
Cn1ncc2c(Nc3cccc(F)c3)ncnc21	-30%	-23%	·	·	3%

Bioassay records as filed in PubChem BioAssay.
